# Assay results from PubChem BioAssay (NCI).
# Compounds without any hit were thinned out: in the full panel of roughly 79,000, 15% have a hit. A number with no mark means an inactive call. Active and inactive are the calls of the source. Rule as the data show it: active = growth inhibition above about 70%; inactive = the rest. Where a SMILES comes first, the peptide text is derived from it. Bridges are numbered along the chain shown (N, C = ends). The star is where a group is joined. Cbz = O=C(OCc1ccccc1)*; OBn = c1ccc(CO*)cc1
# Assay: NCI Yeast Anticancer Drug Screen. Data for the rad50 strain (AID 155);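 also: 0% = growth of vehicle-only cultures of the same strain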
# Details: S. cerevisiae rad50 strain growth inhibition; at 50.0 µM; hits give high values
# Outline: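 Inhibition values express reduced yeast growth in compound-treated cultures relative to vehicle-treated controls.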
row,Structure (SMILES),growth inhibition
1,CSc1nc(NC2OC(CO)C(O)C(O)C2O)cc(=O)[nH]1 (stereo not given),3.5%
2,O=c1nc(N2CCSCC2)ccn1C1OC(CO)C(O)C1O (stereo not given),-6.5%
3,Oc1ccc(Br)cc1C(c1ccc2c(c1)OCO2)N1CCOCC1 (stereo not given),8.65%
4,CC(C)C(O)C(=O)C(O)C(C)C (stereo not given),-13.4%
5,N#CC(/C(=N\NC(N)=S)C(=O)NC1C2CC3CC(C2)CC1C3)c1ccc(Cl)cc1 (stereo not given),29.2%
6,CC(=O)N=C1CSc2ccccc2N1C,-1.15%
7,CCOCCOC(=O)OCCOCC,10.3%
8,Cc1ccc(-c2cnc3c(n2)c(=O)[nH]c(=O)n3C)cc1,29.5%
9,NC(=O)N/N=C1\CC2CCC1C2Cl (stereo not given),-0.05%
10,C/[N+]([O-])=N/COC1OC(COC2OCC(O)C(O)C2O)C(O)C(O)C1O (stereo not given),7.5%
11,C#CCN(C(=O)C(F)(F)F)C(/C=C\C(=O)OC)(C(=O)OCC)C(=O)OCC,-10.3%
12,Cc1ncc(N)nc1C,-5.25%
13,CCCCc1c2c(nn1C(C)=O)C(=O)C=C(Nc1ccccc1)C2=O,21.8%
14,O=[N+]([O-])c1ccc(S(=O)(=O)Nc2ccccc2-c2ccccc2)cc1,99% (active)
15,Oc1ccccc1C=NCCCN=Cc1ccccc1O,12.4%
16,COc1ccc(OC)c2c3c([nH]c12)C(=O)Nc1nc(N)nc(N)c1C3,42.9%
17,CCc1cc(C(C)(C)C)c(O)c(C(C)(C)C)c1,33.6%
18,CN(C)CCC(c1ccccc1)c1ccccc1,-22.4%
19,O=CC(=O)c1cccc([N+](=O)[O-])c1,3.55%
20,c1ccc(CNCCCNCCCCNCCCNCc2ccccc2)cc1,7.75%

row,Structure (SMILES),growth inhibition
1,CN(C=O)C1CCC2C3CC=C4CC(OC=O)CCC4(C)C3CCC21C (stereo not given),1.35%
2,C[N+](C)(C)CC(=O)N/N=C(\C(=O)Nc1ccc(Cl)cc1)C1C(=O)N(c2ccccc2)N=C1N (stereo not given),-15.4%
3,COC(OC)c1cccnc1C,-25.6%
4,COc1ccc(NCc2cnc3nc(N)nc(N)c3c2C)cc1,7%
5,Cc1cc2ccccc2c[n+]1CC(=O)c1ccc([N+](=O)[O-])cc1,-4.1%
6,COc1cc(OC)c2c(c1)OC(c1ccccc1)CC2=O (stereo not given),-3.3%
7,COC(=O)C1CCC(=O)NCCCCC(NC(=O)C(CC(=O)OCc2ccccc2)NC(=O)OCc2ccccc2)C(=O)N1 (stereo not drawn) (Cbz-Asp(OBn)-Lys-Glu-OMe; lactam 2-3; configuration not given here),-2%
8,NC1=NN(c2c(Cl)cc(Cl)cc2Cl)C(=O)C1,21.9%
9,COC(=O)/C=C(C)/C=C/C1OC(C)OCC1O (stereo not given),7.55%
10,CC12CC3CC(C1)CC(NCCO)(C3)C2,-0.8%
11,CCOC(=O)c1ccc(/C(C)=N/NC(N)=S)cc1,7.35%
12,CC(=O)Oc1ccccc1C(=O)OC(=O)c1ccccc1OC(C)=O,5.3%
13,CCOc1c(OC)ccc(C(C)=O)c1O,-17.8%
14,O=C(CCn1ccnc1[N+](=O)[O-])NCCCn1ccnc1[N+](=O)[O-],-24.1%
15,O=C(Cl)N(C1CCCCC1)C1CCCCC1,-19%
16,CC(C)CC1=C(N(C)C)C(=O)C=C(N(C)C)C1=O,-0.35%
17,N#CC(C(=O)O)=C1CCCCCC1,2.4%
18,CC(=O)N(C)N=Nc1ccc(Cl)cc1,10.4%
19,NC(=O)c1ccc[n+](CCCCCCCCCCC(=O)[O-])c1,-7%
20,C=CCCC(=O)CC(=O)OCC,-25.1%

# Assay: NCI Yeast Anticancer Drug Screen. Data for the mec2-1 strain (AID 157)
# Details: S. cerevisiae mec2-1 strain, at 50.0 µM, hits give high values
# Outline: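 Using mec2-1 yeast: add compound, measure growth, express inhibition versus vehicle-treated cultures.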
row,Structure (SMILES),growth inhibition
1,CSc1nc(NC2OC(CO)C(O)C(O)C2O)cc(=O)[nH]1 (stereo not given),4.2%
2,O=c1nc(N2CCSCC2)ccn1C1OC(CO)C(O)C1O (stereo not given),-6.7%
3,Oc1ccc(Br)cc1C(c1ccc2c(c1)OCO2)N1CCOCC1 (stereo not given),14.3%
4,CC(C)C(O)C(=O)C(O)C(C)C (stereo not given),-8.2%
5,N#CC(/C(=N\NC(N)=S)C(=O)NC1C2CC3CC(C2)CC1C3)c1ccc(Cl)cc1 (stereo not given),10.2%
6,CC(=O)N=C1CSc2ccccc2N1C,-7.2%
7,CCOCCOC(=O)OCCOCC,1.9%
8,Cc1ccc(-c2cnc3c(n2)c(=O)[nH]c(=O)n3C)cc1,19.1%
9,NC(=O)N/N=C1\CC2CCC1C2Cl (stereo not given),-1.35%
10,C/[N+]([O-])=N/COC1OC(COC2OCC(O)C(O)C2O)C(O)C(O)C1O (stereo not given),-0.4%
11,C#CCN(C(=O)C(F)(F)F)C(/C=C\C(=O)OC)(C(=O)OCC)C(=O)OCC,-24.9%
12,Cc1ncc(N)nc1C,-15.8%
13,CCCCc1c2c(nn1C(C)=O)C(=O)C=C(Nc1ccccc1)C2=O,21.8%
14,O=[N+]([O-])c1ccc(S(=O)(=O)Nc2ccccc2-c2ccccc2)cc1,99% (active)
15,Oc1ccccc1C=NCCCN=Cc1ccccc1O,0.25%
16,COc1ccc(OC)c2c3c([nH]c12)C(=O)Nc1nc(N)nc(N)c1C3,19.9%
17,CCc1cc(C(C)(C)C)c(O)c(C(C)(C)C)c1,9.65%
18,CN(C)CCC(c1ccccc1)c1ccccc1,-2.85%
19,O=CC(=O)c1cccc([N+](=O)[O-])c1,7.75%
20,c1ccc(CNCCCNCCCCNCCCNCc2ccccc2)cc1,-5.5%

row,Structure (SMILES),growth inhibition
1,CN(C=O)C1CCC2C3CC=C4CC(OC=O)CCC4(C)C3CCC21C (stereo not given),11.3%
2,C[N+](C)(C)CC(=O)N/N=C(\C(=O)Nc1ccc(Cl)cc1)C1C(=O)N(c2ccccc2)N=C1N (stereo not given),1.25%
3,COC(OC)c1cccnc1C,16.8%
4,COc1ccc(NCc2cnc3nc(N)nc(N)c3c2C)cc1,6.6%
5,Cc1cc2ccccc2c[n+]1CC(=O)c1ccc([N+](=O)[O-])cc1,32.1%
6,COc1cc(OC)c2c(c1)OC(c1ccccc1)CC2=O (stereo not given),3.05%
7,COC(=O)C1CCC(=O)NCCCCC(NC(=O)C(CC(=O)OCc2ccccc2)NC(=O)OCc2ccccc2)C(=O)N1 (stereo not drawn) (Cbz-Asp(OBn)-Lys-Glu-OMe; lactam 2-3; configuration not given here),3.95%
8,NC1=NN(c2c(Cl)cc(Cl)cc2Cl)C(=O)C1,-3.8%
9,COC(=O)/C=C(C)/C=C/C1OC(C)OCC1O (stereo not given),2.3%
10,CC12CC3CC(C1)CC(NCCO)(C3)C2,-13.7%
11,CCOC(=O)c1ccc(/C(C)=N/NC(N)=S)cc1,3.8%
12,CC(=O)Oc1ccccc1C(=O)OC(=O)c1ccccc1OC(C)=O,-10.2%
13,CCOc1c(OC)ccc(C(C)=O)c1O,-15.2%
14,O=C(CCn1ccnc1[N+](=O)[O-])NCCCn1ccnc1[N+](=O)[O-],-2.15%
15,O=C(Cl)N(C1CCCCC1)C1CCCCC1,-8.8%
16,CC(C)CC1=C(N(C)C)C(=O)C=C(N(C)C)C1=O,-9.4%
17,N#CC(C(=O)O)=C1CCCCCC1,-1%
18,CC(=O)N(C)N=Nc1ccc(Cl)cc1,11.7%
19,NC(=O)c1ccc[n+](CCCCCCCCCCC(=O)[O-])c1,7.05%
20,C=CCCC(=O)CC(=O)OCC,-22.7%
